What all share (assay): yeast three-hybrid, YBZ-1, SC-Leu-His + 0.5 mM 3-AT, 4 days
Holding throughout (details): tags: N-Gal4 AD-HA kept; label: inside an RPR1-promoter hybrid RNA with tandem MS2 sites; ssRNA

One assay addresses PUM1 PUF domain R5-KHS (Homo sapiens, UniProt Q14671 828-1176, C1007K;R1008H;Q1011S). Put shortly:
(§1)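 The interaction score is the log change in variant frequency from input to selection. Scores were computed in log2 with a pseudocount of 1 for absent variants, using Illumina sequencing of PCR-amplified repeat regions. The input came from four days on SC-Leu and the selection from four days on SC-Leu-His + 0.5 mM 3-AT. The cells were strain YBZ-1 (LexA–MS2 coat fusion, HIS3 reporter) co-expressing Pumilio-1 PUF domain libraries and matching RNA elements from a centromeric plasmid.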

Another assay deals with PUM1 PUF domain R7-LST (Homo sapiens, UniProt Q14671 828-1176, S1079L;N1080S;E1083T). A digest of the protocol: as §1
PUM1 PUF domain R7-LST, sequence (Q14671 828-1176 S1079L/N1080S/E1083T): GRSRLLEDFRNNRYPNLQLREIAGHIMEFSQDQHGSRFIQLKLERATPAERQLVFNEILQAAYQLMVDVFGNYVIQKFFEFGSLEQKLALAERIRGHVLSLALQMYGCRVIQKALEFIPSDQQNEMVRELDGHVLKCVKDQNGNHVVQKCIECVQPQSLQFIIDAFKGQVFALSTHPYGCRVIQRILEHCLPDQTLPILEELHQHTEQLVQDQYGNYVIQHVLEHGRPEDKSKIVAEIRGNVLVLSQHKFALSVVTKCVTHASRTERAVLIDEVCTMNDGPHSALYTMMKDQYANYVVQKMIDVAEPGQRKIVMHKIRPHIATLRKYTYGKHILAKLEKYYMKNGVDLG
In another assay the target is PUM1 PUF domain R4-ANL (Homo sapiens, UniProt Q14671 828-1176, N971A;H972N;Q975L). A digest of the protocol: as §1
The target of a further assay is PUM1 PUF domain R4-SPR (Homo sapiens, UniProt Q14671 828-1176, N971S;H972P;Q975R). Put shortly: as §1
For a further assay, the target named is PUM1 PUF domain R4-WGS (Homo sapiens, UniProt Q14671 828-1176, N971W;H972G;Q975S). Put shortly: as §1
The next assay concerns the target PUM1 PUF domain R5-CGR (Homo sapiens, UniProt Q14671 828-1176, R1008G;Q1011R). A digest of the protocol: as §1
A further assay concerns the target PUM1 PUF domain R5-NPR (Homo sapiens, UniProt Q14671 828-1176, C1007N;R1008P;Q1011R). Put shortly:
as §1

The target in a further assay is PUM1 PUF domain R8-FFK (Homo sapiens, UniProt Q14671 828-1176, N1122F;Y1123F;Q1126K). Put shortly:
as §1

The next assay deals with PUM1 PUF domain R4-AQY (Homo sapiens, UniProt Q14671 828-1176, N971A;H972Q;Q975Y). Put shortly:
as §1

For another assay, the target named is PUM1 PUF domain R4-AYP (Homo sapiens, UniProt Q14671 828-1176, N971A;H972Y;Q975P). A digest of the protocol:
as §1

PUM1 PUF domain R5-CGR, sequence (Q14671 828-1176 R1008G/Q1011R): as the sequence (Q14671 828-1176 S1079L/N1080S/E1083T) above, with R181G, Q184R, L252S, S253N, T256E counted along it
PUM1 PUF domain R8-FFK, sequence (Q14671 828-1176 N1122F/Y1123F/Q1126K): as the sequence (Q14671 828-1176 S1079L/N1080S/E1083T) above, with L252S, S253N, T256E, N295F, Y296F, Q299K counted along it

Turning to “GGCUAGAACUAGUGGAUCCCCCGGCGCCCGGCGGCUCGAGCCCGGGUAAGUGUGAAUAGUCUGCAUGCCGCCGGGCGCCAUGCCUGCAGGUCGACUCUAGAAAACAUG”, in the assay with PUM1 PUF domain R5-KHS, the binding signal was 2.1 log2 enrichment (interaction score).

In the case of “GGCUAGAACUAGUGGAUCCCCCGGCGCCCGGCGGCUCGAGCCCGGGUAAGUUUAAAUAGUCUGCAUGCCGCCGGGCGCCAUGCCUGCAGGUCGACUCUAGAAAACAUG”, in the assay with PUM1 PUF domain R7-LST, the binding signal is 3.64 log2 enrichment (interaction score).

As for “GGCUAGAACUAGUGGAUCCCCCGGCGCCCGGCGGCUCGAGCCCGGGUAAGUGUACAUAGUCUGCAUGCCGCCGGGCGCCAUGCCUGCAGGUCGACUCUAGAAAACAUG”, the binding signal was 1.38 log2 enrichment (interaction score) in the assay with PUM1 PUF domain R4-ANL, 2.73 log2 enrichment (interaction score) with PUM1 PUF domain R4-SPR and 2.86 log2 enrichment (interaction score) with PUM1 PUF domain R4-WGS.

In the case of “GGCUAGAACUAGUGGAUCCCCCGGCGCCCGGCGGCUCGAGCCCGGGUAAGUGUCAAUAGUCUGCAUGCCGCCGGGCGCCAUGCCUGCAGGUCGACUCUAGAAAACAUG”, the binding signal with PUM1 PUF domain R5-KHS is 4.98 log2 enrichment (interaction score); with PUM1 PUF domain R5-CGR, 4.13 log2 enrichment (interaction score); with PUM1 PUF domain R5-NPR, 4.07 log2 enrichment (interaction score).

“GGCUAGAACUAGUGGAUCCCCCGGCGCCCGGCGGCUCGAGCCCGGGUAAGUGUUAAUAGUCUGCAUGCCGCCGGGCGCCAUGCCUGCAGGUCGACUCUAGAAAACAUG”: the binding signal with PUM1 PUF domain R5-KHS is 6.04 log2 enrichment (interaction score); with PUM1 PUF domain R5-NPR it was 4.1 log2 enrichment (interaction score).

Regarding “GGCUAGAACUAGUGGAUCCCCCGGCGCCCGGCGGCUCGAGCCCGGGUAAGUGUAUAUAGUCUGCAUGCCGCCGGGCGCCAUGCCUGCAGGUCGACUCUAGAAAACAUG”, the binding signal was 2.71 log2 enrichment (interaction score) with PUM1 PUF domain R4-ANL, 3.12 log2 enrichment (interaction score) in the assay with PUM1 PUF domain R4-SPR and 5.21 log2 enrichment (interaction score) in the assay with PUM1 PUF domain R4-WGS.

With “GGCUAGAACUAGUGGAUCCCCCGGCGCCCGGCGGCUCGAGCCCGGGUAAGCGUAAAUAGUCUGCAUGCCGCCGGGCGCCAUGCCUGCAGGUCGACUCUAGAAAACAUG”, the binding signal with PUM1 PUF domain R8-FFK is 3.27 log2 enrichment (interaction score).

As for “GGCUAGAACUAGUGGAUCCCCCGGCGCCCGGCGGCUCGAGCCCGGGUAAGUGUAAAUAGUCUGCAUGCCGCCGGGCGCCAUGCCUGCAGGUCGACUCUAGAAAACAUG”, the binding signal was 2.33 log2 enrichment (interaction score) with PUM1 PUF domain R5-KHS, 3.35 log2 enrichment (interaction score) with PUM1 PUF domain R4-AQY, 7.85 log2 enrichment (interaction score) in the assay with PUM1 PUF domain R4-AYP and 3.11 log2 enrichment (interaction score) with PUM1 PUF domain R4-WGS.

Source of the values: paper PMC8384837, “Expanding the binding specificity for RNA recognition by a PUF domain”.
